# Test results from article PMC7862700, “An all-to-all approach to the identification of sequence-specific readers for epigenetic DNA modifications on cytosine”.
# Experiments:
# Assay in all cases: DAPPL (digital affinity profiling via proximity ligation, sequencing); 10 mM Tris-HCl pH 7.5, 50 mM NaCl, 1 mM DTT, 4% glycerol, room temperature, 30 min; GST-TFs on glutathione beads, 16-mer random dsDNA library, 0.1% formaldehyde crosslink after washing; high values mean tight binding
# Settings in all cases: protein: recombinant; tags: N-terminal GST; dsDNA, one strand shown
# FLI1 = target: T1, FLI1 (Homo sapiens, UniProt Q01543 1-452)
# T1 sequence: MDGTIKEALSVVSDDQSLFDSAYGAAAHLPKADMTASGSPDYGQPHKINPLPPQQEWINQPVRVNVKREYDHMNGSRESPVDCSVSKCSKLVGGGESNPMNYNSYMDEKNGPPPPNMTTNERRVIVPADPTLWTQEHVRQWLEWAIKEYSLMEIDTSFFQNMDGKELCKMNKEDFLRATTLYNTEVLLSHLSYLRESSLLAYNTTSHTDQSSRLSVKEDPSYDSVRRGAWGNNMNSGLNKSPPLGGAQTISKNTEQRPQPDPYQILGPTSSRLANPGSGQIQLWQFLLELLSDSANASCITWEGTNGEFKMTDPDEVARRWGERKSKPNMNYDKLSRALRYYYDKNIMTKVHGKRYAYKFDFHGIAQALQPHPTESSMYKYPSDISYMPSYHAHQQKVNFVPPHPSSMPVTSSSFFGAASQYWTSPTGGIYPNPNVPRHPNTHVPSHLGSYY
# In short: (§1)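 In yeast, human transcription factors were expressed with a GST fusion, then pulled down on glutathione beads and given DNA barcodes. Pooled with a tag-only sample, they were exposed to 200 nmole of a 16-mer random double-stranded DNA library (Tris/NaCl/DTT/glycerol buffer, room temperature, 30 min), washed, crosslinked with 0.1% formaldehyde, proximity-ligated using BsaI/T4 ligase for 1 h at 37 °C, PCR-amplified and read on an Illumina NextSeq500. Each hexamer's frequency of reads for a factor, divided by the matching frequency for the tag-only sample, gives the binding signal.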
# ELK1 = target: T2, ELK1 (Homo sapiens, UniProt P19419 1-428)
# T2 sequence: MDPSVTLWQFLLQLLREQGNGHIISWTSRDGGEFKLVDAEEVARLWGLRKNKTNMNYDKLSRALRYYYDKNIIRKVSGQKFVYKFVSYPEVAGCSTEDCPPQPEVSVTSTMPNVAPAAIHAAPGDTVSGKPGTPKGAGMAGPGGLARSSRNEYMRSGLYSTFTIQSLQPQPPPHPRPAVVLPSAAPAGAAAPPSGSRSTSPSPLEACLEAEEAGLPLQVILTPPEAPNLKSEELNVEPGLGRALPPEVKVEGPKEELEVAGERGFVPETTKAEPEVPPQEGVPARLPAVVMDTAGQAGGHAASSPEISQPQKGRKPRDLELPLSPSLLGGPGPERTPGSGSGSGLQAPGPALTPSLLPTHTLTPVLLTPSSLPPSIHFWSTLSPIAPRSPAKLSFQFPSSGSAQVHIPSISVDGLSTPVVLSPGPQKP
# In short: as §1
# ELF1 = ELF1 (Homo sapiens, UniProt P32519 1-619)
# In short: as §1
# EHF = target: T3, EHF (Homo sapiens, UniProt Q9NZC4 1-300)
# T3 sequence: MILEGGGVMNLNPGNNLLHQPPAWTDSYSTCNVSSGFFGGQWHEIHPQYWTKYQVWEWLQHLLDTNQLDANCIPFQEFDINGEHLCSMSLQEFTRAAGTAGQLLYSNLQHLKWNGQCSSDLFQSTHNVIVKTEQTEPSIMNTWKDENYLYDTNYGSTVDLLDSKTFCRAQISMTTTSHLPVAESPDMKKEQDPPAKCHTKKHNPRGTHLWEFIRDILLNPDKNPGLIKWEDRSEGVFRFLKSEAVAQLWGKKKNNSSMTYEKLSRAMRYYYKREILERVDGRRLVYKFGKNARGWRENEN
# In short: as §1
# ELK4 = target: T4, ELK4 (Homo sapiens, UniProt P28324-2 1-405)
# T4 sequence: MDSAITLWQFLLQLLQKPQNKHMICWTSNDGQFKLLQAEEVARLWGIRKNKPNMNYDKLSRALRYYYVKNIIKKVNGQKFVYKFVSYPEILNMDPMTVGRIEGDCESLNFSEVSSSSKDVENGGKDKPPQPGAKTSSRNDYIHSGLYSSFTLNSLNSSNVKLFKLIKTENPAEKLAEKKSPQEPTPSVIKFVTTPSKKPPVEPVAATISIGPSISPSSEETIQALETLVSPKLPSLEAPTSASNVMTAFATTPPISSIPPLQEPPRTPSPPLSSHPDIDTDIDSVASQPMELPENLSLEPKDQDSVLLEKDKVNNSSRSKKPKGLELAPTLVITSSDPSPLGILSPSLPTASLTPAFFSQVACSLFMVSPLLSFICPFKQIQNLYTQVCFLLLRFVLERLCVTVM
# In short: as §1
# ETV2 = target: T5, ETV2 (Homo sapiens, UniProt O00321 1-342)
# T5 sequence: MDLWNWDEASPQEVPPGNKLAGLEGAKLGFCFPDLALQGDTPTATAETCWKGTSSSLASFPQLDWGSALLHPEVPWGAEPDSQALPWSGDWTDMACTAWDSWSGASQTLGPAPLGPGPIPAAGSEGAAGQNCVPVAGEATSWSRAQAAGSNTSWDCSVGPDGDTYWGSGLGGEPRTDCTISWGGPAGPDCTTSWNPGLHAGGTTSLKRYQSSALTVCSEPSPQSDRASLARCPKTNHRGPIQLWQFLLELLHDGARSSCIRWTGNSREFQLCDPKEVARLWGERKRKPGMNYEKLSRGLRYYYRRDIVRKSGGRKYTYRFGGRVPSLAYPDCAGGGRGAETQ
# In short: as §1
# ELF3 = target: T6, ELF3 (Homo sapiens, UniProt P78545 1-371)
# T6 sequence: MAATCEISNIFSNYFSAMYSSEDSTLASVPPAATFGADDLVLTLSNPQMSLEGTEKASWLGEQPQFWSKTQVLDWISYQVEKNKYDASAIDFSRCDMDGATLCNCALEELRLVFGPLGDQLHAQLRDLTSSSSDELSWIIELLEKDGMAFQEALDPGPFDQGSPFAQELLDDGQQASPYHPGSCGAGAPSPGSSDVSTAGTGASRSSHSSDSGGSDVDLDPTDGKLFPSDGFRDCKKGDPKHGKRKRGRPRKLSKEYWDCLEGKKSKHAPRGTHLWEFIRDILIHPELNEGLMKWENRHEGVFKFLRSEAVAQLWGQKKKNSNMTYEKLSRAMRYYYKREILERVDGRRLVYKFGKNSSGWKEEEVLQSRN
# In short: as §1
# SPDEF = target: T7, SPDEF (Homo sapiens, UniProt O95238 1-335)
# T7 sequence: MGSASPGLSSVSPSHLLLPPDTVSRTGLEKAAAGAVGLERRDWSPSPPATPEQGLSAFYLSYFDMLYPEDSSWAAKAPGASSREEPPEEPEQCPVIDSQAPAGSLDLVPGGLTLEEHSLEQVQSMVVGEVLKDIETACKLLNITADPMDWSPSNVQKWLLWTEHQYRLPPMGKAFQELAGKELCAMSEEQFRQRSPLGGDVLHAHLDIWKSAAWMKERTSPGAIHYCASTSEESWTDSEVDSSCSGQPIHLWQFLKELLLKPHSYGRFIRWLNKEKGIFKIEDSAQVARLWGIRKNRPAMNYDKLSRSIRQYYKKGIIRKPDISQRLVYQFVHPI
# In short: as §1
# ETV7 = target: T8, ETV7 (Homo sapiens, UniProt Q9Y603 1-341)
# T8 sequence: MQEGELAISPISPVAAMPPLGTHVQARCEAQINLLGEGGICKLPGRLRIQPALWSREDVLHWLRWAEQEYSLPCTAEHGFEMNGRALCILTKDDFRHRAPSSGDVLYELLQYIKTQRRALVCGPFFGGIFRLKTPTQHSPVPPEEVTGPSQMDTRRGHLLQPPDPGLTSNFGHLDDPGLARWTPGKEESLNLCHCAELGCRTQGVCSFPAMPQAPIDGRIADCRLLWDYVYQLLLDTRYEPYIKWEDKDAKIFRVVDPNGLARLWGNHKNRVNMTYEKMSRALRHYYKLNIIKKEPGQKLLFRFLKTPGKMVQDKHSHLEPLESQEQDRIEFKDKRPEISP
# In short: as §1
# Sequence of ELF1 (P32519 whole entry): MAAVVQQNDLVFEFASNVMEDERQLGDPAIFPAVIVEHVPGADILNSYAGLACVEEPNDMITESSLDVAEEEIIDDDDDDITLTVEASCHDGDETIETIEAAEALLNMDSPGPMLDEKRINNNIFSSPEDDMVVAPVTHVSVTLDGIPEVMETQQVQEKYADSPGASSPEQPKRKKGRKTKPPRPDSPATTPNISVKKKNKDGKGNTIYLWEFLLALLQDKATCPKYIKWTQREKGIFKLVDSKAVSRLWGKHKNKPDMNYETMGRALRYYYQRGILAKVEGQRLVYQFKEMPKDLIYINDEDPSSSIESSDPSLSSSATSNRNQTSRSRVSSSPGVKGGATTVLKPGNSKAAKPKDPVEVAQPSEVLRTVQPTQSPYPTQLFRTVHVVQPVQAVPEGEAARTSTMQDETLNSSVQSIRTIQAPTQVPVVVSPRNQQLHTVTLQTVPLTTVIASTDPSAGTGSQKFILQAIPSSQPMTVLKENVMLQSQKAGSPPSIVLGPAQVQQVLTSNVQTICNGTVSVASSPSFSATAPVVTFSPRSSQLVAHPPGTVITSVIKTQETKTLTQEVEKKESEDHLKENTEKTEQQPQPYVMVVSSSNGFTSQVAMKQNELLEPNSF
sequence,measurement,setting,value
GCCGTC,binding signal,FLI1,"1.04 fold enrichment (6-mer frequency, TF over GST control)"
same,binding signal,ELK1,"1.03 fold enrichment (6-mer frequency, TF over GST control)"
same,binding signal,ELF1,"1.02 fold enrichment (6-mer frequency, TF over GST control)"
same,binding signal,EHF,"1.1 fold enrichment (6-mer frequency, TF over GST control)"
same,binding signal,ELK4,"1.1 fold enrichment (6-mer frequency, TF over GST control)"
same,binding signal,ETV2,"1.03 fold enrichment (6-mer frequency, TF over GST control)"
same,binding signal,ELF3,"1.17 fold enrichment (6-mer frequency, TF over GST control)"
same,binding signal,SPDEF,"1.03 fold enrichment (6-mer frequency, TF over GST control)"
same,binding signal,ETV7,"1.03 fold enrichment (6-mer frequency, TF over GST control)"
